Test results: PubChem BioAssay AID1851 (National Center for Advancing Translational Sciences (NCATS), 2009)
“And” between values parts separate entries of the source, which are not always exact repeats. Equal values may be shown once. Among all 16,000 compounds or so, about 5,800 (36%) were called active. About 23% were inconclusive and are not listed. The list shows a part of the results. A structure can be active in one record and inactive in another. A number with no mark means an inactive call. Calls follow the shape of the dose curve; as a rule, active = well fitted curve in the direction sought with a large enough effect; inconclusive = small, poorly fitted or top-dose-only effect, or effect the other way; inactive = no such curve, though single readings can be large or run the other way.

target: Cytochrome P450 2C19 (Homo sapiens) (UniProt P33261); experiment: Cytochrome panel assay with activity outcomes; conditions: recombinant CYP, pro-luciferin dealkylation, luminescence, p450-cyp2c19; series mostly up to 57.1 µM
Sequence (P33261 whole entry, looked up): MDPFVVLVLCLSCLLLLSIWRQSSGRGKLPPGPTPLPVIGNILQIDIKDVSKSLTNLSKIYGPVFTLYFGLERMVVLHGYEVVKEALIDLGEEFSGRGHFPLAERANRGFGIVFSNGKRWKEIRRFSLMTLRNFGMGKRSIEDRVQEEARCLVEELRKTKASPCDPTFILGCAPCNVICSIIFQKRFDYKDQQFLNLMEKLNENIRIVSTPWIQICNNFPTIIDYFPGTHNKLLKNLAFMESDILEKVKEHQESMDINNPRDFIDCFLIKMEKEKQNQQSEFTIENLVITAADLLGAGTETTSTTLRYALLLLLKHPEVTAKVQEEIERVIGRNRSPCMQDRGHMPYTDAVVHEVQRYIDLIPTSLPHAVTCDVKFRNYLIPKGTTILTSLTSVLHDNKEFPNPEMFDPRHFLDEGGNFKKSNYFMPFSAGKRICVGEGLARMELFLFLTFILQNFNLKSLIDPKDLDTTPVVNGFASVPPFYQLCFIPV
% is scaled to controls: 0 for no effect and ±100 for the full control effect.

SMILES | AC50 | activity, negative = inhibition
Cc1c(Br)c([N+](=O)[O-])nn1C(C)C(=O)Nc1nccs1 (stereo not given) | 10 µM (active) | 
O=[N+]([O-])c1ccc2c(c1)S(=O)c1ccccc1-2 (stereo not given) |  | 14.6% [at 11.4 µM]
O=C(NCCc1ccccn1)c1cc(C(=O)C2CCCCC2)c[nH]1 | inactive | 
Cc1ccc(S(=O)(=O)ON=C2CCN(S(=O)(=O)c3ccccc3)CC2)cc1 | inactive | 
COc1cccc(-c2cc(NCCc3c[nH]c4ccc(OC)cc34)ncn2)c1 | 0.501 µM (active) | 
COC(=O)c1ccc(Cl)c(NC(=O)c2ccc(-c3ccccc3)cc2)c1 | inactive | 
CC(=O)OC1CCC(OC(C)=O)c2c1n([O-])c(C)c(C)[n+]2=O (stereo not given) | inactive | 
COc1cc(C2C(C#N)=C(N)OC3=C2C(=O)CCC3)cc(OC)c1OC(=O)N1CCOCC1 (stereo not given) | inactive | 
N#Cc1cccc(NC(=O)N2CC[C@@]3(CCCN(C(=O)c4ccco4)C3)C2)c1 | inactive | 
N[C@@H](C(=O)O)c1ccc(C(=O)O)cc1 | inactive | 
O=C1NC(=S)N/C1=C/c1cccc([N+](=O)[O-])c1O | inactive | 
COc1ccccc1CCn1c(=O)c(-c2ccc(F)cc2)nc2cncnc21 | 0.316 µM (active) | 
O=C(OC1CCN(c2ncc(C(F)(F)F)cc2Cl)CC1)c1ccccc1 | 11.2 µM (active) | 
O=C(c1ccc(F)cc1)C1CCN(CCCCc2ccccc2)CC1 | inactive | 
OCCN=c1cc(-c2ccccc2)oc2ccc(Cl)cc12 | 1.58 µM (active) | 
CCOc1ccc2nc(N3CCCCCC3)sc2c1 | 3.98 µM (active) | 
CC(C)[C@@H]1NC(=O)[C@H](CCCCN)NC(=O)[C@H](Cc2c[nH]c3ccccc23)NC(=O)[C@H](Cc2ccc(O)cc2)NC(=O)[C@H](C)N(C)C(=O)[C@H](Cc2ccccc2)NC1=O | inactive | 
NS(=O)(=O)c1ccc(N=Nc2ccc(O)c(C(=O)O)c2)cc1 |  | 5.09% [at 11.4 µM]
Nc1nc(SCC(=O)Nc2ccccc2Sc2ccc(Cl)cc2)n[nH]1 | 0.0631 µM (active) | 
C[C@@H]1C[C@H](OC(=O)[C@@H](O)c2ccccc2)CC(C)(C)N1C | inactive | 
CN(CCc1ccc(Cl)c(Cl)c1)C[C@@H](O)COc1ccc(NS(C)(=O)=O)cc1 | 2 µM (active) | 
O=C1C[C@@H](O)[C@@H](O)[C@H]2[C@@H]3C(=O)N(Cc4ccc5c(c4)OCO5)C(=O)[C@@H]3CC[C@H]12 |  | 37.1% [at 11.4 µM] and -14% [at 11.4 µM]
O=C(Nc1ccc(Cl)cc1Cl)c1cccc(N2C(=O)C=CC2=O)c1 | 3.98 µM (active) | 
COC(=O)c1cc(=O)[nH]c(=O)[nH]1 |  | 23% [at 11.4 µM]

SMILES | AC50 | activity, negative = inhibition
CCC1CC(CSc2ncn[nH]2)OC1=O (stereo not given) | inactive | 
CC(=O)Oc1ccccc1C(=O)Oc1ccccc1C(=O)O | inactive | 
CC(C)NC[C@@H](O)COc1cccc2ccccc12 | inactive | 
CN(C)CC[C@H](c1ccc(Br)cc1)c1ccccn1 | inactive | 
CC(C)Cn1c(SCC(=O)c2c(N)n(C)c(=O)n(C)c2=O)nc2ccccc21 | 7.94 µM (active) | 
Cc1nc2cnc(N3CCN(C)CC3)nc2n(CCc2ccccc2)c1=O | 5.01 µM (active) | 
O=C(Nc1ccc(F)cc1)c1cc(S(=O)(=O)N2CCCCC2)cs1 | 22.4 µM (active) | 
c1ccc(N2CCN(CCCOc3ccc4c(c3)OCO4)CC2)cc1 | 5.01 µM (active) | 
NS(=O)(=O)c1ccc(NCc2nc3ccccc3[nH]2)cc1 |  | 39.2% [at 11.4 µM]
CS(=O)(=O)Nc1cccc(-c2nc(NCCN3CCOCC3)c3ccccc3n2)c1 | inactive | 
Fc1cc(Br)ccc1NC(=S)NCCc1ccccc1 | 1.58 µM (active) | 
CC(C)(C)C(=O)NC(=C(Cl)Cl)P(=O)(O)O | inactive | 
CC(=O)c1c(C)[nH]c(C(=O)COc2ccc(C#N)cc2)c1C | 8.91 µM (active) | 
CC(C)CO/N=C1/C[C@@H](O)[C@@H](O)[C@@H]2[C@@H]3C(=O)N(C[C@@H]4CCCO4)C(=O)[C@H]3CC[C@H]12 |  | 24.8% [at 11.4 µM]
COC(=O)[C@@]1(Cc2ccc(F)cc2)[C@H]2c3cc(C(=O)N4CCCC4)n(CCc4c[nH]c5ccc(OC)cc45)c3C[C@H]2CN1C(=O)c1ccccc1 | 7.94 µM (active) | 
CCOC(=O)NC(=O)CSc1nc2ccc(OCC)cc2[nH]1 | 14.1 µM (active) | 
COc1cc2c(cc1OC)C(C(=O)Nc1ccccn1)C(c1cccnc1)N(C)C2=O (stereo not given) | inactive | 
COc1ccc(C2CC(=O)CC(=O)C2n2cncn2)cc1 (stereo not given) | inactive | 
N=C(N)SCCc1cnc[nH]1 | inactive | 
COc1ccc(-c2nc3cnc(N4CCOCC4)nc3n(C[C@H]3CCCO3)c2=O)cc1 | inactive | 
COc1ccccc1C(c1nnnn1C(C)(C)C)N1CCN(Cc2ccncc2)CC1 (stereo not given) | 2.24 µM (active) | 
Cn1c(=O)c(-c2ccc(F)cc2)nc2cnc(Oc3ccccc3)nc21 | inactive | 
Cc1ccc(NC(=O)c2ccc(CSc3nnc(-c4ccncc4)n3C)cc2)cc1 | inactive | 
CCn1c2ccccc2c2cnc(N=CN(C)C)c(C#N)c21 | 28.2 µM (active) | 

SMILES | AC50 | activity, negative = inhibition
O=C(c1ccco1)N1CCC[C@@]2(CCN(Cc3ccccc3)C2)C1 | inactive | 
CCOC(=O)c1c(NC(=O)CCc2ccc(CC)o2)sc(C)c1C | 5.62 µM (active) | 
O=C(c1cc(C(F)(F)F)cc(C(F)(F)F)c1)N1CCC[C@@]2(CCN(c3ncccn3)C2)C1 | inactive | 
CCOC(=O)COc1c(OC)cc(Cl)cc1C1Nc2ccccc2C(=O)N1c1ccc(F)cc1 (stereo not given) | 0.501 µM (active) | 
Cc1nnsc1SCC(=O)O | inactive | 
CO[C@@H]1COC(=O)[C@H](COCc2ccccc2)NC(=O)C/C=C\[C@@H](C)[C@H](OC)COC(=O)[C@@H](C)NC(=O)C/C=C\[C@H]1C |  | 5.67% [at 11.4 µM]
CCN(CC)C(=O)Cn1cnc([N+](=O)[O-])n1 | inactive | 
Cc1cc(C(=O)N/N=C/c2cccc(OC(=O)c3ccco3)c2)n[nH]1 | 25.1 µM (active) | 
CCCN(CCC)S(=O)(=O)c1ccc(C(=O)O)cc1 |  | 15.8% [at 25.6 µM]
Cc1cccc(NC(=S)NC(=O)c2cccs2)n1 | 3.55 µM (active) | 
CCOc1ccc(OCc2ccc(C(=O)NCc3cccnc3)o2)cc1 | 22.4 µM (active) | 
O=C(c1ccccc1)c1ccc(OCC(O)CN2CCN(Cc3ccccc3)CC2)cc1 (stereo not given) | 4.47 µM (active) | 
COc1cc(OC)c2c(c1Cl)O[C@@]1(C2=O)[C@H](C)CC(=O)C[C@@H]1OC | inactive | 
COc1cc(C2C(C#N)=C(N)N(c3sc4c(c3C#N)CCCC4)C3=C2C(=O)CC(C)(C)C3)cc(OC)c1OC (stereo not given) | 10 µM (active) | 
N#CCCn1c(=O)c(-c2cccc(C#N)c2)nc2cnc(Oc3ccccc3)nc21 | inactive | 
O=C(CSc1nc2ccccc2c(=O)n1CCCC(=O)N1CCCC1)NCc1ccco1 | 4.47 µM (active) | 
CC(C)OC(=O)CC12CN(C)CC(CC(=O)OC(C)C)(CN(C)C1)C2=O | inactive | 
C[C@@H]1CC[C@H]2C(=O)NC[C@@H](O)CN2[C@@H]1c1ccc(Br)cc1 | 2 µM (active) | 
Clc1ccc2c(c1)N=C(N1CCNCC1)c1ccccc1N2 | inactive | 
CC(=O)Nc1ccc([N+](=O)[O-])cn1 | inactive | 
COc1c(O[C@H]2O[C@@H](CO)[C@@H](O)[C@@H](O)[C@@H]2O)cc2c(c1OC)-c1ccc(SC)c(=O)cc1[C@H](NC(C)=O)CC2 | inactive | 
Cc1nc(S(=O)(=O)NC2CCCCC2)c(C#N)c(C)c1Cl | 2.82 µM (active) | 
